Assay results reported in PubChem BioAssay AID1159580 (chemical genetic matrix, 2015).
Hit rate of the full screen: of about 5,500 compounds, about 2,000 (36%) were called active. Roughly 18% stayed inconclusive and do not appear here. No stated cut-off is given here; in the data, active means normalized growth mostly below about 0.91 (no sharp cut-off); inconclusive means no clear call, values can overlap the other calls; inactive means mostly above about 0.92. Some of the results follow.

Test: chemical genetic growth profiling, strain panel (AID 1159580);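 further: tested at 20 µM; growth read once vehicle control cultures reached saturation at 30 °C; 1 = growth at the plate median or of vehicle wells; lower values mean less growth of the strain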
Conditions: growth OD

Measured: normalized growth

CC(C)=CCc1c(O)cc2occ(-c3ccc4c(c3)OCO4)c(=O)c2c1O
active: S. cerevisiae deletion strains, locus YLL001W, strain dnm1, hits give low values 0.81 | S. cerevisiae deletion strains, locus YLR027C, strain aat2, hits give low values 0.918 | S. cerevisiae deletion strains, locus YLR113W, strain HOG1, hits give low values 0.75 | S. cerevisiae deletion strains, locus YLR221C, strain rsa3, hits give low values 0.865 | S. cerevisiae deletion strains, locus YML120C, strain ndi1, hits give low values 0.895 | S. cerevisiae deletion strains, locus YMR058W, strain fet3, hits give low values 0.828 | S. cerevisiae deletion strains, locus YOR001W, strain rrp6, hits give low values 0.857 | S. cerevisiae deletion strains, locus YOR231W, strain MKK1, hits give low values 0.816 | S. cerevisiae deletion strains, locus YOR270C, strain vph1, hits give low values 0.729 | S. cerevisiae deletion strains, locus YPL051W, strain arl3, hits give low values 0.877 | S. cerevisiae deletion strains, locus YPL256C, strain CLN2, hits give low values 0.808
inactive: S. cerevisiae deletion strains, locus YJR066W, strain TOR1, hits give low values 0.832 | S. cerevisiae deletion strains, locus YJR075W, strain HOC1, hits give low values 0.994 | S. cerevisiae deletion strains, locus YKL068W, hits give low values 1.01 | S. cerevisiae deletion strains, locus YKL085W, strain MDH1 (second series), hits give low values 1 | S. cerevisiae deletion strains, locus YKL085W, strain MDH1, hits give low values 1 | S. cerevisiae deletion strains, locus YKL160W, strain elf1, hits give low values 0.934 | S. cerevisiae deletion strains, locus YKL190W, strain CNB1, hits give low values 1.01 | S. cerevisiae deletion strains, locus YKR001C, strain vps1, hits give low values 1.03 | S. cerevisiae deletion strains, locus YKR026C, strain gcn3, hits give low values 0.992 | S. cerevisiae deletion strains, locus YKR091W, strain srl3, hits give low values 1 | S. cerevisiae deletion strains, locus YLL026W, hits give low values 0.984 | S. cerevisiae deletion strains, locus YLL041C, strain sdh2, hits give low values 0.991 | S. cerevisiae deletion strains, locus YLR039C, strain RIC1, hits give low values 1.06 | S. cerevisiae deletion strains, locus YLR058C, strain SHM2, hits give low values 1.02 | S. cerevisiae deletion strains, locus YLR102C, strain apc9, hits give low values 1.03 | S. cerevisiae deletion strains, locus YLR258W, strain gsy2, hits give low values 0.919 | S. cerevisiae deletion strains, locus YLR262C, strain YPT6 (second series), hits give low values 0.911 | S. cerevisiae deletion strains, locus YLR262C, strain YPT6, hits give low values 1.06 | S. cerevisiae deletion strains, locus YLR268W, strain sec22, hits give low values 1 | S. cerevisiae deletion strains, locus YLR320W, strain mms22, hits give low values 0.929 | S. cerevisiae deletion strains, locus YLR330W, strain CHS5, hits give low values 1.01 | S. cerevisiae deletion strains, locus YLR342W, strain FKS1 (second series), hits give low values 0.996 | S. cerevisiae deletion strains, locus YLR342W, strain FKS1, hits give low values 0.952 | S. cerevisiae deletion strains, locus YLR357W, strain rsc2, hits give low values 0.948 | S. cerevisiae deletion strains, locus YLR370C, strain arc18, hits give low values 0.992 | S. cerevisiae deletion strains, locus YLR371W, strain rom2, hits give low values 1.04 | S. cerevisiae deletion strains, locus YLR384C, strain iki3, hits give low values 0.992 | S. cerevisiae deletion strains, locus YLR418C, strain cdc73, hits give low values 1.01 | S. cerevisiae deletion strains, locus YML016C, strain PPZ1, hits give low values 1.01 | S. cerevisiae deletion strains, locus YML032C, strain rad52, hits give low values 1.02 | S. cerevisiae deletion strains, locus YML124C, strain tub3, hits give low values 1.02 | S. cerevisiae deletion strains, locus YMR078C, strain ctf18, hits give low values 1.03 | S. cerevisiae deletion strains, locus YMR125W, strain sto1, hits give low values 0.957 | S. cerevisiae deletion strains, locus YMR129W, hits give low values 0.982 | S. cerevisiae deletion strains, locus YMR205C, strain PFK2, hits give low values 0.96 | S. cerevisiae deletion strains, locus YMR223W, strain ubp8, hits give low values 1.02 | S. cerevisiae deletion strains, locus YMR231W, strain pep5, hits give low values 0.993 | S. cerevisiae deletion strains, locus YMR263W, strain SAP30, hits give low values 1 | S. cerevisiae deletion strains, locus YMR307W, strain GAS1, hits give low values 1 | S. cerevisiae deletion strains, locus YNL067W, strain RPL9B, hits give low values 1 | S. cerevisiae deletion strains, locus YNL071W, strain lat1, hits give low values 0.949 | S. cerevisiae deletion strains, locus YNL128W, strain TEP1, hits give low values 1.02 | S. cerevisiae deletion strains, locus YNL153C, strain GIM3, hits give low values 1 | S. cerevisiae deletion strains, locus YNL183C, strain NPR1, hits give low values 0.839 | S. cerevisiae deletion strains, locus YNL209W, strain ssb2, hits give low values 0.937 | S. cerevisiae deletion strains, locus YNL233W, strain BNI4, hits give low values 0.971 | S. cerevisiae deletion strains, locus YNL248C, strain rpa49, hits give low values 0.962 | S. cerevisiae deletion strains, locus YNL250W, strain rad50, hits give low values 1.04 | S. cerevisiae deletion strains, locus YNL271C, strain bni1, hits give low values 1.03 | S. cerevisiae deletion strains, locus YNL298W, strain CLA4, hits give low values 1.05 | S. cerevisiae deletion strains, locus YNL307C, strain MCK1, hits give low values 1.02 | S. cerevisiae deletion strains, locus YNL322C, strain KRE1 (second series), hits give low values 0.998 | S. cerevisiae deletion strains, locus YNL322C, strain KRE1, hits give low values 1.01 | S. cerevisiae deletion strains, locus YNR049C, strain mso1, hits give low values 0.982 | S. cerevisiae deletion strains, locus YNR052C, strain pop2, hits give low values 1.03 | S. cerevisiae deletion strains, locus YOL006C, strain TOP1, hits give low values 1.05 | S. cerevisiae deletion strains, locus YOL012C, strain htz1 0.966 | S. cerevisiae deletion strains, locus YOL147C, strain pex11, hits give low values 1.03 | S. cerevisiae deletion strains, locus YOR061W, strain CKA2, hits give low values 1.01 | S. cerevisiae deletion strains, locus YOR069W, strain VPS5, hits give low values 1.01 | S. cerevisiae deletion strains, locus YOR070C, strain gyp1, hits give low values 0.954 | S. cerevisiae deletion strains, locus YOR080W, strain dia2, hits give low values 0.925 | S. cerevisiae deletion strains, locus YOR083W, strain WHI5, hits give low values 0.925 | S. cerevisiae deletion strains, locus YOR106W, strain vam3, hits give low values 0.899 | S. cerevisiae deletion strains, locus YOR136W, strain idh2, hits give low values 1.03 | S. cerevisiae deletion strains, locus YOR144C, strain elg1, hits give low values 1.02 | S. cerevisiae deletion strains, locus YOR184W, strain ser1, hits give low values 1.05 | S. cerevisiae deletion strains, locus YOR265W, strain rbl2, hits give low values 0.968 | S. cerevisiae deletion strains, locus YOR290C, strain snf2, hits give low values 0.916 | S. cerevisiae deletion strains, locus YOR316C, strain cot1, hits give low values 1.02 | S. cerevisiae deletion strains, locus YPL055C, strain LGE1, hits give low values 0.993 | S. cerevisiae deletion strains, locus YPL078C, strain atp4, hits give low values 0.918 | S. cerevisiae deletion strains, locus YPL106C, strain sse1, hits give low values 0.915 | S. cerevisiae deletion strains, locus YPL240C, strain hsp82, hits give low values 0.974 | S. cerevisiae deletion strains, locus YPL241C, strain CIN2, hits give low values 1.01 | S. cerevisiae deletion strains, locus YPR119W, strain clb2, hits give low values 1.02 | S. cerevisiae deletion strains, locus YPR141C, strain kar3, hits give low values 1.03 | S. cerevisiae deletion strains, locus YPR163C, strain tif3, hits give low values 1.02 | S. cerevisiae deletion strains, locus YPR167C, strain met16, hits give low values 1.03 | S. cerevisiae deletion strains, strain wtn01, hits give low values 1.02 | S. cerevisiae strains, strain wild type, hits give low values 1
